Shown is part of a subset that was picked to be rich in hits.
TbREL1 inh – TbREL1 inhibition, primary screen; P86926; inhibition, % at 9.66 µM; TbREL1 RNA ligation, FRET fluorescence; 0.49% of 89,000 active;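 active means inhibition above the mean inhibition across all screened compounds plus 3 SD, cut at about 11% in these data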;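 further: 0% = plate median of test wells and 100% = NSC42067 control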
Target sequence (P86926 whole entry, looked up): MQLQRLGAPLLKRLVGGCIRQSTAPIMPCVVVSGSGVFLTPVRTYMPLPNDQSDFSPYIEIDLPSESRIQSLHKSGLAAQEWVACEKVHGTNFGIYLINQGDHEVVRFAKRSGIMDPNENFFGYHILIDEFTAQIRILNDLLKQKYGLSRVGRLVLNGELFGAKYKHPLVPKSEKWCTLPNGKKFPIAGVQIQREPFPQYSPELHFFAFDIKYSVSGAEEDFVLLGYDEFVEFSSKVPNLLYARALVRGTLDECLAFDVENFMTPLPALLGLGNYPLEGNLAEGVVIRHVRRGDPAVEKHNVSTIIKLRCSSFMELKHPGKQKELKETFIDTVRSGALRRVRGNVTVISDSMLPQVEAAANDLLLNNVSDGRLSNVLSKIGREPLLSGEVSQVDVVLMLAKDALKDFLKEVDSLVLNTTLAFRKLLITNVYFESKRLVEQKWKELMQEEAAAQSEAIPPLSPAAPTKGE
* = called active by the depositor.

SMILES	TbREL1 inh
O=C1COc2ccc(C(=O)COC(=O)Cc3ccc(F)cc3)cc2N1	2
N#Cc1ccccc1NC(=S)Nc1ccc(F)cc1	3
COCCOC(=O)C1=C(C)N(Cc2ccccc2)C(=O)NC1c1cccc(OC)c1OC (centres undefined)	-1
C=CCOC(=O)N1CCN(C(=O)c2ccc3c(c2)nc(C)n3C2CCCC2)CC1	3
CCCCCCSc1ccc(-c2nc3ccc(Cl)cn3c2NCCCC)cc1OC	-1
COc1ccc2c(c1)C[C@@H](CON1C(C)(C)CCCC1(C)C)N2S(=O)(=O)c1ccc(C)cc1	-6
CNc1ccccc1/C(O)=C(\C#N)C(=O)NCc1cccs1	3
COc1ccc(Cn2c(C)nc3c(c2=O)c2nc4ccccc4nc2n3Cc2ccco2)cc1	11*
COc1ccc(OC)c(S(=O)(=O)N2CCCCC2C(=O)N2CCN(Cc3ccc(F)cc3)CC2)c1 (centres undefined)	-2
O=C(CSc1nnc(-c2ccccc2)n1-c1ccc(Cl)cc1)Nc1ccccc1-c1ccccc1	2
O=C(c1cccnc1)N1CCN(C(=O)c2ccco2)CC1	2
CCCCCCSc1cc(-c2nc3ccc(Cl)cn3c2NC2CCCCC2)ccc1OC	-2
CCOC(=O)[C@]12CCCC=C1N(Cc1ccc(OC)cc1)C(=O)[C@@H]2CC(=O)NCc1ccc(OC)c(OC)c1	-3
O=S(=O)(O)c1cc(O)c2cc(Nc3ccccc3)ccc2c1	14*
CCC1CCc2sc(C(=O)Nc3cc(S(=O)(=O)N4CCOCC4)ccc3OC)cc2C1 (centres undefined)	1
N#C/C(=C/c1cccc(O)c1)C(=O)NCc1ccc(Cl)cc1	4
COC(=O)[C@]12C[C@H](CC(=O)NCC3CCCCC3)C(=O)N(Cc3ccccc3)C1=C[C@H](COCc1ccccc1)O[C@@H]2C	-1
COC(=O)C1=C(C)N(Cc2ccc(Cl)cc2)C(=S)NC1c1ccc(F)cc1 (centres undefined)	-5
NC(c1csc(Nc2cc(NCCCO)ncn2)n1)c1ccccc1Cl (centres undefined)	1
CC(NCc1ccco1)C(=O)N1CCN(c2cccc(C(F)(F)F)c2)CC1 (centres undefined)	-3
COc1ccc(C(=O)N2CCn3c2nc2ccccc23)cc1	0
CCCCC[C@H](C)N1C[C@H](COCc2ccccc2)Oc2cc(N3CC[C@H](N(C)C)C3)ccc2S1(=O)=O	2
O=C(CN(C(=O)OCC1c2ccccc2-c2ccccc21)[C@@H](Cc1ccccc1)C(=O)O)OCc1ccc(C(=O)NCc2ccccc2)cc1	4
O=C(NCC(c1ccccc1)c1ccccc1)[C@H](Cc1c[nH]c2ccccc12)NC1(C(=O)NC2CCCCC2)CCN(Cc2ccccc2)CC1	-4
O=C(c1ccccc1)c1nnc(-c2ccccc2F)o1	2
SMILES	TbREL1 inh
C#CCOCCOCCOCCNc1nc(N2CCN(C(=O)CCCCCCCCCCNC(=O)[C@H](CCCCN)n3cc(CCO)nn3)CC2)nc(N2CCN(C(=O)CCCCCCCCCCNC(=O)[C@H](CCCCN)n3cc(CCCC(=O)O)nn3)CC2)n1	12*
CCC[C@H]1[C@@H](OC(=O)NCc2ccccc2Cl)CC[C@@]23CCCN2C(=O)CCC[C@@H]13	-3
Cc1ccc(CNc2ccc3nnc(-c4ccccc4)n3n2)cc1	11*
O=S(=O)(c1cccs1)N1CCN(c2cccc(Cl)c2)CC1	3
O=C(Nc1nc2ccccc2s1)c1ccc(Cl)s1	4
O=C1c2ccccc2-c2nccnc21	-1
COc1ccc(CCNC(=O)C2CCCN(Cc3nc(-c4ccccc4C)oc3C)C2)cc1OC (centres undefined)	-1
O=C(N/N=C\c1ccccn1)c1cccc(C(=O)N/N=C\c2ccccn2)n1	-7
COCCN(C(=O)COC(=O)C1=COCCO1)c1c(N)n(Cc2ccccc2)c(=O)[nH]c1=O	1
O=C(OCc1ccccc1)[C@H](Cc1ccccc1)NC(=O)[C@@H]1CC=C[C@@H]2CCN(CCc3ccccc3)C(=O)[C@@H]21	-4
C#CCOCCOCCOCCNc1nc(N2CCOCC2)nc(N2CCN(C(=O)CCCCCCCCCCNC(=O)[C@@H]([C@H](C)CC)n3cc(CCCCCN)nn3)CC2)n1	13*
COc1ccc(S(=O)(=O)N(C)C[C@@H]2Oc3cc(C#CC4CCCCC4)ccc3S(=O)(=O)N([C@@H](C)CO)C[C@@H]2C)cc1	4
O=C(COC(=O)c1ccc(F)c(S(=O)(=O)N2CCOCC2)c1)NCc1ccccc1	-2
CCCCNc1c(-c2ccc(SC3CCCCC3)c(OC)c2)nc2ccc(Cl)cn12	25*
O=C(O)CCCN1C(=O)/C(=C\c2ccc(-c3nc4ccccc4s3)o2)SC1=S	11
COc1ccc(-c2nc(SC)n(S(=O)(=O)c3ccccc3)n2)cc1	2
COc1ccc(Br)cc1CNc1ccc(O)cc1	24*
COCCN(C(=O)COC(=O)c1cc2c(s1)CCC2)c1c(N)n(Cc2ccccc2)c(=O)[nH]c1=O	27*
COc1ccc(NC(=O)CSc2nc(C)c3c(c2C#N)CCCC3)cc1	-2
COc1cc2cc(CCCOC(=O)c3ccc(C#N)cc3)oc(=O)c2cc1OC	4
CC1=CC(=O)C(C(C)C)=C/C1=N\OS(=O)(=O)c1ccccc1	-1
CCC1(c2ccc(F)cc2)NC(=O)N(CC(=O)Nc2cc(C)on2)C1=O (centres undefined)	-4
CCOc1ccc(-n2c(SCC(=O)Nc3cc(C)c(NC(=O)c4ccccc4)cc3OC)nnc2-c2ccncc2)cc1	-1
O=c1c(OC2OC(CO)C(O)C(O)C2O)c(-c2ccc(O)c(O)c2)oc2cc(O)cc(O)c12 (centres undefined)	92*
CCCOc1ccc(F)cc1-c1cc(C(=O)Nc2ccc(OC)c(OC)c2)[nH]n1	16*
SMILES	TbREL1 inh
CN(C)CCCN(C(=O)c1ccc2c(c1)CCCC2)c1nc2cc3c(cc2s1)OCO3	7
CC(=NNC(=O)CSc1nnc(-c2ccccc2)n1-c1ccccc1)c1cccc([N+](=O)[O-])c1	-1
O=C(Nc1ccc(F)cc1)OCc1cn(Cc2ccccc2)nn1	-2
O=C(NCc1ccc(F)c(F)c1)C1CCCN(c2nc3ccccc3o2)C1 (centres undefined)	3
O=C1CC(N2CCN(S(=O)(=O)c3ccccc3)CC2)C(=O)N1c1ccccc1 (centres undefined)	2
O=C(C1CCCN1S(=O)(=O)c1ccc(F)cc1)N1CCc2ccccc2C1 (centres undefined)	1
COC(=O)c1ccc(Cn2ccc3ccc(-c4ccc5ccn(C(=O)c6ccccc6OC)c5c4)cc32)cc1	1
O=C1c2sc3nc4n(c(=O)c3c2CCC1Br)CCCCC4 (centres undefined)	16*
Fc1ccc(-c2n[nH]c(=S)n2N=Cc2ccc(OCc3ccccc3)cc2)cc1	-6
CCC[C@H]1[C@@H](OC(=O)NC2CCCCC2)CC[C@@]23CCCN2C(=O)CCC[C@@H]13	6
COc1cc(CNC(=O)C2CC2)ccc1OCc1ccccc1	-1
Cc1cc(C)nc(N2CCC(C(=O)N(C)CCc3ccccn3)CC2)n1	-1
O=C1NC(=NCc2ccccc2)S/C1=C\c1ccccc1	0
O=C(NCCc1ccccc1F)c1ccc2c(c1)ncn2C1CCCCC1	3
CC(=O)N1CCc2c1cccc2S(=O)(=O)NC(CC(C)C)C(=O)Nc1ccc(Cl)c(Cl)c1 (centres undefined)	-2
Cn1c(=O)c2cc(S(=O)(=O)N3CCN(c4ccccc4Cl)CC3)ccc2n(C)c1=O	5
CC1CCC(C(C)C)C(OC(=O)Cn2c(-c3ccc(Br)cc3)[n+](C)c3ccccc32)C1 (centres undefined)	9
CCCC1CCC2(CCCN2CCOC(=S)Nc2ccccc2)CC1 (centres undefined)	2
O=C(O)c1cc(N2N=C(C(F)(F)F)/C(=C/C=C/c3ccco3)C2=O)ccc1Cl	98*
CCc1ccc(Oc2c(Cl)cnn(-c3ccc(C)cc3)c2=O)cc1	0

Screening data (PubChem)
